# Data taken from PubChem BioAssay AID932 (The Scripps Research Institute Molecular Screening Center, 2007).
# Out of some 200,000 compounds screened, about 5,100 (2.5%) were called active.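 How the source made its calls: active means activation above the screen-wide mean activation plus 3 SD (cut at about 130% in these data); inactive means the rest.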 This excerpt belongs to a sample that is enriched for actives.
# Test: potentiators of IFN-gamma driven STAT1 reporter – cell-based, HTS, luciferase reporter, primary screen (AID 932);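 further: raw ratio to IFN-gamma control signal so 100% means no change and 0% no light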
# Conditions: NIH 3T3 STAT1-luciferase reporter, luminescence, at 5.5 µM, active compounds read high, 100% = IFN-gamma alone, no compound
row,SMILES,activation (% of control)
1,COc1ccc(CCNC(=O)c2ccco2)cc1,109% (inactive)
2,COc1cc(NC(=O)c2cccs2)ccc1NC(=O)c1ccccc1Cl,109% (inactive)
3,CC(=O)Nc1ccc(NC(=S)NC(=O)/C=C/c2ccccc2)cc1,87.3% (inactive)
4,CCC(=O)Nc1cccc(NC(=O)c2cccnc2)c1,98.6% (inactive)
5,c1ccc2c(c1)CSc1sccc1C2=C1CCNCC1,98.4% (inactive)
6,CCOc1cccc(-n2nnnc2-c2ccc(OC)cc2)c1,93.4% (inactive)
7,C/C(=N/NS(=O)(=O)c1ccccc1)c1ccc(NC(=O)C(F)(F)F)cc1,105% (inactive)
8,NS(=O)(=O)c1ccc(CCNC(=O)CCCn2c(SCC(=O)N3CCCC3)nc3ccsc3c2=O)cc1,99.5% (inactive)
9,O=C(N/N=C/c1ccc([N+](=O)[O-])cc1)C(=O)N1CCCC1,107% (inactive)
10,COc1ccc(CCNC(=O)COC(=O)/C=C/c2cccs2)cc1OC,90.8% (inactive)
11,COC(=O)c1ccc(-n2cnc3ccccc32)nc1,129% (active)
12,Nc1ncc(-c2cc3ccccc3oc2=O)s1,166% (active)
13,Cc1ccsc1/C=C1\SC(N2CCOCC2)=NC1=O,127% (inactive)
14,Cc1cccc(C)c1NC(=O)C1CCCN1C(=O)OC(C)(C)C (centres undefined),104% (inactive)
15,CCNC(=O)CC1C(=O)N(c2ccc(OC)cc2)C(=S)N1CCc1ccncc1 (centres undefined),105% (inactive)
16,Clc1ccc(-c2nnc(SCc3nc4ccccc4s3)o2)cc1,122% (inactive)
17,Cc1ccc(NC(=S)NC(=O)c2ccc(-c3ccccc3)cc2)c(C)c1,92% (inactive)
18,O=C(N/N=C\c1ccc(Br)cc1)c1ccc(Cn2cccn2)o1,118% (inactive)
19,COc1cccc(/C=C/C(=O)Nc2ccc3c(c2)OCCO3)c1,129% (active)
20,O=C(CSc1nnc2ccc(-c3ccncc3)nn12)N1CCCCC1,95.3% (inactive)
21,CC(NC(=O)Nc1ccc2c(c1)OCO2)c1ccncc1 (centres undefined),97.9% (inactive)
22,COc1ccc(C(=O)CSc2nnnn2C)c(OC)c1,107% (inactive)
23,CCOc1ccc2nc(C(=O)N3CCCC(C)C3)sc2c1 (centres undefined),153% (active)
24,NC(=O)Cc1ccc2sc(-c3ccccc3)nc2c1,180% (active)
25,CC(=O)COc1ccc2c(-c3ccccc3)cc(=O)oc2c1,109% (inactive)

row,SMILES,activation (% of control)
1,CO/N=C(\N)c1ccc([N+](=O)[O-])cc1,97.7% (inactive)
2,O=C(N1CCCC1)C12CC3CC(C1)CC(C(=O)N1CCCC1)(C3)C2,99.8% (inactive)
3,COc1cccc(CNC(=O)CCN2C(=S)NC(C)(C)CC2C)c1 (centres undefined),100% (inactive)
4,Cc1ccc(NC(=O)c2csc3c2CCCC3)cc1,176% (active)
5,Cc1cc(NC(=O)CSc2nccn2-c2ccc([N+](=O)[O-])cc2)no1,95.1% (inactive)
6,COc1ccc2c(c1)CC[C@@H]1[C@@H]2CC[C@]2(C)C(=O)CC[C@@H]12,106% (inactive)
7,O=C(Nc1cccc(C(F)(F)F)c1)c1cnccn1,110% (inactive)
8,O=C(/C=C\NCC(=O)c1ccccc1)c1ccccc1,104% (inactive)
9,N#CCC(=O)N/N=C/c1ccc(SCC(=O)Nc2ccccc2)o1,108% (inactive)
10,CCOc1ccc(NC(=O)NNC(=O)c2ccc(Cl)cc2Cl)cc1,97.2% (inactive)
11,COc1ccc(NC(=O)/C(Cl)=C(/Cl)S(=O)Cc2ccc(C)cc2)cn1 (centres undefined),222% (active)
12,OC(c1nnc(-c2ccccc2)o1)c1cccs1 (centres undefined),117% (inactive)
13,Cc1cc(C)cc(N(CC(=O)NCCSCc2ccco2)S(C)(=O)=O)c1,102% (inactive)
14,COc1ccc(N=Cc2c(O)[nH]c3ccccc23)cc1OC,145% (active)
15,COc1ccc(S(=O)(=O)N2CCCCCC2)cc1C(=O)OCC(=O)Nc1cc(C)on1,97% (inactive)
16,COc1ccc(-c2nc3n(c2Br)CCC3)cc1,131% (active)
17,Cc1ccc(NC(=O)CC2C(=O)N(Cc3ccccc3)C(=S)N2NC(=O)c2cccc(F)c2)c(C)c1 (centres undefined),103% (inactive)
18,COc1cccc(CC2(CO)CCCN(CC3=Cc4cc(OC)ccc4OC3)C2)c1 (centres undefined),92% (inactive)
19,COc1ccc(NC(=O)Nc2ccc3nc(C)c(C)nc3c2)cc1,103% (inactive)
20,Cc1cccc(NC(=O)Nc2nnc(-c3ccccc3)o2)c1,99.5% (inactive)
21,CCCC(C)C(=O)NCc1ccncc1 (centres undefined),96.3% (inactive)
22,O=C(CN1C(=O)c2cccc3cccc(c23)C1=O)N1CCCCC1,89.3% (inactive)
23,Cc1ccc(C(=O)N/C(=C/c2cccs2)C(=O)NCC2CCCO2)cc1 (centres undefined),99.5% (inactive)
24,COc1cccc(CC2(CO)CCN(Cc3cnc(-c4cccc(C)c4)nc3)CC2)c1,99.5% (inactive)
25,Nc1ccc(C(=O)NCc2ccccc2)cc1,100% (inactive)

row,SMILES,activation (% of control)
1,Cc1ccc(N/N=C2\COC(C)(C)CC2=O)cc1,142% (active)
2,CCN1CCc2nc(NC(=O)c3cc(F)c(F)cc3Cl)sc2C1,111% (inactive)
3,CC(C)c1ccc(Nc2ncccc2C#N)cc1,135% (active)
4,CC(C)(C)c1csc(NC2=NS(=O)(=O)c3ccccc32)n1,130% (active)
5,CC1CN(/C=C/C(=O)C(F)(F)F)CC(C)O1 (centres undefined),95.8% (inactive)
6,Cc1ccccc1OCCC(=O)OCC(=O)NC(C)c1ccccc1 (centres undefined),99.7% (inactive)
7,N#Cc1c(N)nc2c(c1N)CC(C(F)(F)F)O2 (centres undefined),92.8% (inactive)
8,Nc1nnnn1CC(=O)N/N=C/c1ccc(-c2cccc(Cl)c2)o1,94.7% (inactive)
9,Cc1ccccc1Nc1nc(N)nc(CSc2ccccc2)n1,183% (active)
10,COc1ccc(/C(N)=N/OC(=O)Cc2ccccc2)cc1,142% (active)
11,CN(C)c1ccc2c(=O)[nH][nH]c(=O)c2c1,103% (inactive)
12,CC1CCC(NC(=O)C2c3ccccc3C(=O)N2Cc2ccc3c(c2)OCO3)CC1 (centres undefined),89.6% (inactive)
13,COc1ccc2nc(/N=C(\N)NC(=O)Nc3ccccc3)nc(C)c2c1,104% (inactive)
14,O=C(Nc1ccn(Cc2ccc(F)cc2)n1)c1ccncc1,94.9% (inactive)
15,Brc1cccc(-c2nnc3n2CCC3)c1,101% (inactive)
16,COc1ccccc1-n1c(C)nc2cc(C(=O)NCc3ccc4c(c3)OCO4)ccc21,98.5% (inactive)
17,O=C(Nc1ccccc1Cl)/C(Cl)=C(\Cl)S(=O)c1ccccc1 (centres undefined),201% (active)
18,O=C(Nc1ccc(Cl)cn1)c1cnn2cccnc12,153% (active)
19,C=CCn1c(COc2ccc(F)cc2)nnc1SCC(=O)Nc1cccc(S(N)(=O)=O)c1,97.8% (inactive)
20,c1ccc(-n2ncc3c(N4CCCC4)ncnc32)cc1,115% (inactive)
21,COC(=O)c1ccc(NCC(=O)N2CCCCCC2)cc1,114% (inactive)
22,CN1CCN(C(=O)/C(=C\c2ccc3c(c2)OCO3)NC(=O)c2cccs2)CC1,98.7% (inactive)
23,Cc1ccc(C(=O)NC(=S)Nc2ccccc2C)cc1,130% (active)
24,NC(=S)N/N=C/c1ccc([N+](=O)[O-])cc1,121% (inactive)
25,O=C(Nc1nnc(C2COc3ccccc3O2)o1)c1ccc(F)cc1 (centres undefined),98.5% (inactive)

row,SMILES,activation (% of control)
1,CC(=O)Nc1ccc(OCC(=O)NCc2ccc(C)cc2)cc1,95.8% (inactive)
2,Cc1ccc2nc(-c3ccc(NC(=O)c4cccnc4)cc3)oc2c1,93.8% (inactive)
3,Cn1nnc2cc(C(=O)NCCC3=CCCCC3)ccc21,153% (active)
4,O=C(Nc1ccn(Cc2ccccc2F)n1)c1ccc(COc2ccc(Cl)cc2Cl)o1,105% (inactive)
5,CC(=O)c1cc(C#N)c(SCC(=O)Nc2nccs2)nc1C,108% (inactive)
6,CN(NC(=O)C1CC(=O)N(c2ccccc2)C1)C1=NS(=O)(=O)c2ccccc21 (centres undefined),97.3% (inactive)
7,Cc1ccccc1-c1nnn(CC(=O)c2ccc(S(=O)(=O)N3CCCC3)cc2)n1,96.4% (inactive)
8,Cc1ccc(S(=O)(=O)N2CCOCC2)cc1C(=O)NC(=S)N(Cc1ccccc1)C(C)C,102% (inactive)
9,COc1ccccc1-c1nnc(NC(=O)c2ccc3ncsc3c2)o1,122% (inactive)
10,COC(=O)C1=CN(Cc2ccc(OC)c(OC)c2)C=C(C(=O)OC)C1c1cccs1,45.2% (inactive)
11,O=C(CCn1c(SCC(=O)c2ccccc2)nc2ccccc2c1=O)NCc1ccc(F)cc1,94.6% (inactive)
12,CCS(=O)(=O)n1nc(-c2ccc(OC)cc2)nc1SC,112% (inactive)
13,CN(C(=O)c1ccccn1)c1nnc(-c2ccccn2)s1,142% (active)
14,COc1ccccc1CNC(=O)C1Cc2ccccc2C(=O)O1 (centres undefined),102% (inactive)
15,O=C(NCCCN1CCN(c2ccc(F)cc2)CC1)Nc1ccc([N+](=O)[O-])cc1,88.3% (inactive)
16,N#Cc1ccc(OCc2nnc(-c3ccc([N+](=O)[O-])cc3)o2)cc1,99.1% (inactive)
17,Cc1ccc(S(=O)(=O)N2CCOCC2)cc1C(=O)OC1CCCCC1=O (centres undefined),97% (inactive)
18,O=C(NNC(=O)C1C2CCC(C2)C1C(=O)O)c1ccc(Cl)cc1 (centres undefined),110% (inactive)
19,N#CCSc1nc2ccc(N3CCOCC3)cc2c(=O)n1CCc1ccccc1,102% (inactive)
20,COc1ccc(NC(=S)NCCNC(C)=O)cc1,103% (inactive)
21,O=C(Nc1cccc(Cl)c1)OCc1ccccn1,130% (active)
22,O=C(NC(CC(=O)N1CCN(c2ccccc2)CC1)c1ccccc1)c1ccccc1Cl (centres undefined),95% (inactive)
23,CCOc1ccc(C(C)=O)cc1COC(=O)c1cnc(Cl)c(Cl)c1,101% (inactive)
24,Cc1ccc(-c2cc(C(=O)N3CCc4ccccc4C3)no2)cc1,97.3% (inactive)
